Data from PubChem BioAssay (Tox21).
Inconclusive results are not listed. A call without a number means that no potency is given here. Some structures have more than one record in an assay (separate samples or runs), and their calls can disagree. A number with no mark means an inactive call. Calls of active or inactive are those of the source. Calls follow the shape of the dose curve; as a rule, active = well fitted cell-killing curve with a large enough effect in the repeat runs; inconclusive = weak or mixed curves, or effect the other way; inactive = no such curve, though single readings can be large or run the other way.

Assay: qHTS assay to identify small molecule antagonists of the thyroid receptor (TR) signaling pathway - cell viability counter screen (AID 743064); also: nearly all actives have a fitted effect of over 50% in size
Details: GH3.TRE-Luc viability, CellTiter-Fluor, 24 h; series mostly up to 70.3 µM
From the text: National Center for Advancing Translational Sciences [NCATS]
NIH Chemical Genomics Center [NCGC]
U.S. Environmental Protection Agency [EPA]
National Institutes of Environmental Health Sciences [NIEHS]
National Toxicology Program [NTP]
U.S. Food and Drug Administration [FDA]
Thyroid receptor (TR), a nuclear hormone receptor, plays an important role in development, proliferation, differentiation, metabolism, brain function, and cardiovascular system. […] To profile the Tox21 10K compound library in TR signaling, a cell-based GH3-TRE-Luc assay (GH3.TRE-Luc cell line, developed by the laboratory of Dr. Albertinka J. Murk, Wageningen University) was used to measure the inhibition of TR. GH3 (rat pituitary tumor) cells stably expressing a TR activity sensor consisting of two TR response elements and a luciferase reporter gene. The cytotoxicity of the Tox21 compound library against the GH3.TRE-Luc cell line was tested in parallel by measuring the cell viability using CellTiter-Fluor assay (Promega, Madison, WI) in the same wells.
Tox21 Assay Protocol Summary:
GH3.TRE-Luc cells were dispensed at 1500 cells/4 uL/well into 1536-well white solid bottom plates using a Multidrop Combi dispenser (Thermo Fisher Scientific Inc., Waltham, MA). After the assay plates were incubated at 37 C for 4 hours, 23 nL of library compound or DMSO controls was transferred to the assay plates by a pintool station (Kalypsys, San Diego, CA), followed by addition of 1 ul of T3 (1 nM, final concentration in the wells) to stimulate TR transactivation. The assay plates were incubated at 37 C for 23.5 h, and then 1 uL of CellTiter-Fluor reagent (Promega, Madision, WI) of measuring cytotoxicity was added to each well using a Bioraptr Flying Reagent Dispenser (FRD) workstation (Beckman Coulter, Indianapolis, IN, USA). The plates were incubated at 37C and 5% CO2 for additional 30 min, and fluorescence intensity was measured by a ViewLux plate reader (PerkinElmer, Shelton, CT).
Potency is read from the fitted curve at half-maximal effect.

Compound	Potency	activity change, negative = cytotoxic
Cc1ncc([N+](=O)[O-])n1CC(C)O (stereo not given)	inactive	–
CCC(C)OC(C)CC (stereo not given)	inactive	–
CC1=C(C(=O)O)N2C(=O)[C@@H](NC(=O)[C@H](N)C3=CCC=CC3)[C@H]2SC1	inactive	–
CC(=O)O[Si](C)(OC(C)=O)OC(C)=O	inactive	–
COc1c2occc2c(OC)c2c(=O)cc(C)oc12	inactive	–
CCc1occc(=O)c1O	inactive	–
O=S(=O)(O)c1ccc2c(N=Nc3ccc(S(=O)(=O)O)c4ccccc34)c(O)c(S(=O)(=O)O)cc2c1	21.1 µM (active)	-5.75% [at 8.44 µM]
CCC/C=C(\C=O)CC	inactive	–
CC(=O)CCC1=C(C)CCCC1(C)C	inactive	–
Cc1ccc(C)c([N+](=O)[O-])c1	inactive	–
CC1CCc2c(N3CCC(O)CC3)c(F)cc3c(=O)c(C(=O)O)cn1c23 (stereo not given)	inactive	–
O=C(O)CCCCCC(=O)O	inactive	–
CCCCOC(=O)[C@H](C)O	inactive	–
CC(C)CO	inactive	–
CCC(=O)CC	inactive	–
CCCCCCCCCCCCCCCCCC#N	inactive	–
C[C@@H](O)C(=O)O	inactive	–
OCC1(CO)COCOC1	inactive	–
CC/C=C\CCOC(=O)c1ccccc1O	inactive	–
CC(N)CCCC(C)(C)O (stereo not given)	inactive	–

Compound	Potency	activity change, negative = cytotoxic
CCCCCCCCCCCCCCC(=O)NC(CO)CCCCCCCCCCCCCC (stereo not given)	inactive	–
CCC(C)C(=O)OCCc1ccccc1 (stereo not given)	inactive	–
CC1CC(=O)CC(C)(C)C1 (stereo not given)	inactive	–
CCC(C)C(C)=O (stereo not given)	inactive	–
OCCN1CCOCC1	inactive	–
CCCC(CC)c1ccccc1 (stereo not given)	inactive	–
CC(C)C1OCCN1CCOC(=O)NCCCCCCNC(=O)OCCN1CCOC1C(C)C (stereo not given)	inactive	–
CC1=NN(c2ccc(S(=O)(=O)O)cc2)C(=O)C1	inactive	–
Fc1ccccc1	inactive	–
CC(=O)C1C(=O)C=C(C)OC1=O (stereo not given)	inactive	–
CN(C)CCCCl	inactive	–
CC(O)COC(C)(C)C (stereo not given)	inactive	–
C=CCCCCCCCCC(=O)OCCCC	inactive	–
CC(C)OC(=O)OCOP(=O)(CO[C@H](C)Cn1cnc2c(N)ncnc21)OCOC(=O)OC(C)C	inactive	–
COC(=O)c1cccc(Cl)c1	inactive	–
CCOCCOCC	inactive	–
CSc1cnccn1	inactive	–
CCC(=O)c1c(O)cc(O)cc1O	inactive	–
CCCCCC(C)O (stereo not given)	inactive	–
